Experimental data as given in PubChem BioAssay AID1159580 (chemical genetic matrix, 2015).
Values joined by “and” are separate entries in the source; they are usually repeats but may differ in a detail not shown here. Equal values may be shown once. Screen size: about 5,500 compounds; about 2,000 (36%) were called active. Another 18% or so got no clear call; they are omitted. Cut-off read from the data, not from the text of the source: active = normalized growth mostly below about 0.91 (no sharp cut-off); inconclusive = no clear call, values can overlap the other calls; inactive = mostly above about 0.92. The list shows a part of the results.

Experiment: chemical genetic growth profiling, strain panel (AID 1159580);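 note: tested at 20 µM; growth read once vehicle control cultures reached saturation at 30 °C; 1 = growth at the plate median or of vehicle wells; lower values mean less growth of the strain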
Conditions: S. cerevisiae deletion strains, growth OD

Measured: normalized growth

Cc1cc(C(C)(C)C)c(O)c(C(C)(C)C)c1
inactive: locus YAL013W, strain DEP1, stronger effect = lower value 0.985 | locus YAL021C, strain ccr4, stronger effect = lower value 1.04 | locus YAL026C, strain drs2, stronger effect = lower value 0.956 | locus YAL030W, strain snc1, stronger effect = lower value 0.99 | locus YBL061C, strain skt5, stronger effect = lower value 0.943 | locus YBR009C, strain hhf1, stronger effect = lower value 0.91 | locus YBR021W, strain FUR4, stronger effect = lower value 0.997 | locus YBR023C, strain chs3, stronger effect = lower value 0.984 | locus YBR171W, strain sec66, stronger effect = lower value 0.979 | locus YBR229C, strain ROT2, stronger effect = lower value 0.964 | locus YBR231C, strain swc5, stronger effect = lower value 0.921 | locus YBR279W, strain paf1, stronger effect = lower value 0.996 | locus YCL011C, strain gbp2, stronger effect = lower value 0.917 | locus YCL016C, strain dcc1, stronger effect = lower value 0.983 | locus YCL029C, strain bik1, stronger effect = lower value 0.983 | locus YCL061C, strain MRC1, stronger effect = lower value 0.991 | locus YCL069W, strain vba3, stronger effect = lower value 0.99 | locus YCR088W, strain abp1, stronger effect = lower value 0.976 | locus YDL005C, strain med2, stronger effect = lower value 0.975 | locus YDL035C, strain GPR1, stronger effect = lower value 0.947 | locus YDL040C, strain nat1, stronger effect = lower value 0.978 | locus YDL074C, strain BRE1, stronger effect = lower value 0.816 | locus YDL101C, strain DUN1, stronger effect = lower value 0.96 | locus YDL134C, strain PPH21, stronger effect = lower value 0.972 | locus YDL185W, strain tfp1, stronger effect = lower value 0.962 | locus YDL192W, strain arf1, stronger effect = lower value 0.969 | locus YDR001C, strain nth1, stronger effect = lower value 0.978 | locus YDR069C, strain doa4, stronger effect = lower value 0.963 | locus YDR101C, strain arx1, stronger effect = lower value 0.977 | locus YDR137W, strain rgp1, stronger effect = lower value 0.965 | locus YDR150W, strain NUM1, stronger effect = lower value 0.975 | locus YDR159W, strain sac3, stronger effect = lower value 0.959 | locus YDR162C, strain NBP2, stronger effect = lower value 0.859 | locus YDR297W, strain sur2, stronger effect = lower value 0.983 | locus YDR318W, strain mcm21, stronger effect = lower value 0.984 | locus YDR334W, strain swr1, stronger effect = lower value 0.966 | locus YDR335W, strain msn5, stronger effect = lower value 0.989 | locus YDR388W, stronger effect = lower value 0.994 | locus YDR392W, strain spt3, stronger effect = lower value 0.937 | locus YDR502C, strain sam2, stronger effect = lower value 0.952 | locus YEL003W, strain gim4, stronger effect = lower value 0.967 | locus YEL037C, strain rad23, stronger effect = lower value 0.976 | locus YEL061C, strain CIN8 (second series), stronger effect = lower value 0.976 | locus YEL061C, strain CIN8, stronger effect = lower value 0.983 | locus YER015W, strain faa2, stronger effect = lower value 0.937 | locus YER016W, strain bim1, stronger effect = lower value 0.984 | locus YER110C, stronger effect = lower value 1 | locus YER111C, strain swi4, stronger effect = lower value 0.982 | locus YER155C, strain BEM2 (second series), stronger effect = lower value 0.949 | locus YER155C, strain BEM2, stronger effect = lower value 0.986 | locus YER167W, strain BCK2, stronger effect = lower value 0.963 | locus YFR010W, strain ubp6, stronger effect = lower value 0.956 | locus YGL078C, strain dbp3, stronger effect = lower value 0.962 | locus YGL086W, strain mad1, stronger effect = lower value 1 | locus YGL167C, strain pmr1, stronger effect = lower value 0.991 | locus YGL173C, strain kem1, stronger effect = lower value 0.957 | locus YGL227W, strain vid30, stronger effect = lower value 0.989 | locus YGL240W, strain doc1, stronger effect = lower value 0.938 | locus YGL248W, strain PDE1, stronger effect = lower value 0.965 | locus YGL253W, strain hxk2, stronger effect = lower value 0.96 | locus YGR078C, strain PAC10, stronger effect = lower value 0.93 | locus YGR135W, strain pre9, stronger effect = lower value 0.928 | locus YGR229C, strain SMI1, stronger effect = lower value 0.86 | locus YGR252W, strain gcn5, stronger effect = lower value 1.03 | locus YHR013C, strain ard1, stronger effect = lower value 1.1 | locus YHR027C, strain rpn1, stronger effect = lower value 0.955 | locus YHR030C, strain SLT2, stronger effect = lower value 0.996 and 0.877 | locus YHR079C, strain IRE1 (second series), stronger effect = lower value 0.963 | locus YHR079C, strain IRE1, stronger effect = lower value 0.918 | locus YHR094C, strain hxt1, stronger effect = lower value 1 | locus YHR129C, strain ARP1, stronger effect = lower value 0.978 | locus YHR142W, strain chs7, stronger effect = lower value 0.961 | locus YHR200W, strain rpn10, stronger effect = lower value 1 | locus YIL066C, strain RNR3, stronger effect = lower value 0.934 | locus YIL073C, strain SPO22, stronger effect = lower value 0.929 | locus YIL125W, strain kgd1, stronger effect = lower value 0.967 | locus YIR030C, strain dcg1, stronger effect = lower value 0.998 | locus YJL092W, strain hpr5, stronger effect = lower value 0.984 | locus YJL095W, strain BCK1 (second series), stronger effect = lower value 0.979 | locus YJL095W, strain BCK1, stronger effect = lower value 0.903 and 0.934 | locus YJL115W, strain asf1, stronger effect = lower value 0.983 | locus YJL129C, strain trk1, stronger effect = lower value 0.953 | locus YJL134W, strain LCB3, stronger effect = lower value 1 | locus YJL154C, strain vps35, stronger effect = lower value 0.984 | locus YJL164C, strain tpk1, stronger effect = lower value 0.95 | locus YJL166W, strain qcr8, stronger effect = lower value 0.951 | locus YJL168C, strain set2, stronger effect = lower value 0.996 | locus YJL187C, strain SWE1 (second series), stronger effect = lower value 0.886 | locus YJR043C, strain POL32, stronger effect = lower value 0.97 | locus YJR066W, strain TOR1, stronger effect = lower value 0.942
active: locus YDR195W, strain ref2 0.845
